From publication PMC9911399, “Two distinct binding modes provide the RNA-binding protein RbFox with extraordinary sequence specificity”
Where a chain is given by its changes, count along the chain named. Over roughly 16,000 sequences, “ka relative to ugcaugu” has its median near 0.096; the highest 2% begin near 0.35. Shown is part of a subset that was picked to be rich in the highest values.

B1: ACGUAGU (DNA:RNA)
RNA: GGGAGACCGGAAUUCAGAUUGUCCACGUAGUUUAAAUCCCGUCGUAGCCACCA
DNA 1: CAATCTGAATTCCGGTCTCCC
DNA 2: TGGTGGCTACGACGGGATT
B2: CAACGCA (DNA:RNA)
RNA: GGGAGACCGGAAUUCAGAUUGUCCCAACGCAUUAAAUCCCGUCGUAGCCACCA
DNA 1: CAATCTGAATTCCGGTCTCCC
DNA 2: TGGTGGCTACGACGGGATT
B3: UGUAUAC (DNA:RNA)
RNA: GGGAGACCGGAAUUCAGAUUGUCCUGUAUACUUAAAUCCCGUCGUAGCCACCA
DNA 1: CAATCTGAATTCCGGTCTCCC
DNA 2: TGGTGGCTACGACGGGATT
B4: UUCCAAG (DNA:RNA)
RNA: B3 RNA with G26U, U27C, A28C, U29A, C31G
DNA 1: CAATCTGAATTCCGGTCTCCC
DNA 2: TGGTGGCTACGACGGGATT
B5: AUCGUGG (DNA:RNA)
RNA: B1 RNA with C26U, G27C, U28G, A29U, U31G
DNA 1: CAATCTGAATTCCGGTCTCCC
DNA 2: TGGTGGCTACGACGGGATT
B6: CGUUUCG (DNA:RNA)
RNA: B3 RNA with U25C, A28U, A30C, C31G
DNA 1: CAATCTGAATTCCGGTCTCCC
DNA 2: TGGTGGCTACGACGGGATT
B7: CAAAACG (DNA:RNA)
RNA: B2 RNA with C28A, G29A, A31G
DNA 1: CAATCTGAATTCCGGTCTCCC
DNA 2: TGGTGGCTACGACGGGATT
B8: GAGAGGA (DNA:RNA)
RNA: B2 RNA with C25G, A27G, C28A, C30G
DNA 1: CAATCTGAATTCCGGTCTCCC
DNA 2: TGGTGGCTACGACGGGATT
B9: GAUUGAG (DNA:RNA)
RNA: B2 RNA with C25G, A27U, C28U, C30A, A31G
DNA 1: CAATCTGAATTCCGGTCTCCC
DNA 2: TGGTGGCTACGACGGGATT
B10: GAAUGAG (DNA:RNA)
RNA: B2 RNA with C25G, C28U, C30A, A31G
DNA 1: CAATCTGAATTCCGGTCTCCC
DNA 2: TGGTGGCTACGACGGGATT
B11: CGAUGAG (DNA:RNA)
RNA: B2 RNA with A26G, C28U, C30A, A31G
DNA 1: CAATCTGAATTCCGGTCTCCC
DNA 2: TGGTGGCTACGACGGGATT
B12: GGAUGAG (DNA:RNA)
RNA: B2 RNA with C25G, A26G, C28U, C30A, A31G
DNA 1: CAATCTGAATTCCGGTCTCCC
DNA 2: TGGTGGCTACGACGGGATT
B13: CUAUGAG (DNA:RNA)
RNA: B2 RNA with A26U, C28U, C30A, A31G
DNA 1: CAATCTGAATTCCGGTCTCCC
DNA 2: TGGTGGCTACGACGGGATT
B14: GUAUGAG (DNA:RNA)
RNA: B2 RNA with C25G, A26U, C28U, C30A, A31G
DNA 1: CAATCTGAATTCCGGTCTCCC
DNA 2: TGGTGGCTACGACGGGATT
B15: AUUACUA (DNA:RNA)
RNA: B3 RNA with U25A, G26U, U29C, A30U, C31A
DNA 1: CAATCTGAATTCCGGTCTCCC
DNA 2: TGGTGGCTACGACGGGATT
B16: GGCAUUC (DNA:RNA)
RNA: B3 RNA with U25G, U27C, A30U
DNA 1: CAATCTGAATTCCGGTCTCCC
DNA 2: TGGTGGCTACGACGGGATT
B17: GGCAUCC (DNA:RNA)
RNA: B3 RNA with U25G, U27C, A30C
DNA 1: CAATCTGAATTCCGGTCTCCC
DNA 2: TGGTGGCTACGACGGGATT
B18: GGCAUCG (DNA:RNA)
RNA: B3 RNA with U25G, U27C, A30C, C31G
DNA 1: CAATCTGAATTCCGGTCTCCC
DNA 2: TGGTGGCTACGACGGGATT
B19: GGCAUUG (DNA:RNA)
RNA: B3 RNA with U25G, U27C, A30U, C31G
DNA 1: CAATCTGAATTCCGGTCTCCC
DNA 2: TGGTGGCTACGACGGGATT
B20: GUCGGCA (DNA:RNA)
RNA: B2 RNA with C25G, A26U, A27C, C28G
DNA 1: CAATCTGAATTCCGGTCTCCC
DNA 2: TGGTGGCTACGACGGGATT
B21: GGCACCG (DNA:RNA)
RNA: B3 RNA with U25G, U27C, U29C, A30C, C31G
DNA 1: CAATCTGAATTCCGGTCTCCC
DNA 2: TGGTGGCTACGACGGGATT
B22: CGAUGAA (DNA:RNA)
RNA: B2 RNA with A26G, C28U, C30A
DNA 1: CAATCTGAATTCCGGTCTCCC
DNA 2: TGGTGGCTACGACGGGATT
B23: AAAAUAC (DNA:RNA)
RNA: B3 RNA with U25A, G26A, U27A
DNA 1: CAATCTGAATTCCGGTCTCCC
DNA 2: TGGTGGCTACGACGGGATT
B24: CCACGAC (DNA:RNA)
RNA: B2 RNA with A26C, C30A, A31C
DNA 1: CAATCTGAATTCCGGTCTCCC
DNA 2: TGGTGGCTACGACGGGATT
B25: AUUAACG (DNA:RNA)
RNA: B1 RNA with C26U, G27U, U28A, G30C, U31G
DNA 1: CAATCTGAATTCCGGTCTCCC
DNA 2: TGGTGGCTACGACGGGATT
B26: AUGAAUG (DNA:RNA)
RNA: B1 RNA with C26U, U28A, G30U, U31G
DNA 1: CAATCTGAATTCCGGTCTCCC
DNA 2: TGGTGGCTACGACGGGATT
B27: AUCCAUG (DNA:RNA)
RNA: B1 RNA with C26U, G27C, U28C, G30U, U31G
DNA 1: CAATCTGAATTCCGGTCTCCC
DNA 2: TGGTGGCTACGACGGGATT
B28: AUGAUUC (DNA:RNA)
RNA: B3 RNA with U25A, G26U, U27G, A30U
DNA 1: CAATCTGAATTCCGGTCTCCC
DNA 2: TGGTGGCTACGACGGGATT
B29: AUGAUUG (DNA:RNA)
RNA: B1 RNA with C26U, U28A, A29U, G30U, U31G
DNA 1: CAATCTGAATTCCGGTCTCCC
DNA 2: TGGTGGCTACGACGGGATT
B30: ACCAUGA (DNA:RNA)
RNA: B1 RNA with G27C, U28A, A29U, U31A
DNA 1: CAATCTGAATTCCGGTCTCCC
DNA 2: TGGTGGCTACGACGGGATT
B31: AUGAAUC (DNA:RNA)
RNA: B1 RNA with C26U, U28A, G30U, U31C
DNA 1: CAATCTGAATTCCGGTCTCCC
DNA 2: TGGTGGCTACGACGGGATT

The binders below were run against T1, RBFOX1 RRM RbFoxmut (Fox-RRM*) (Homo sapiens, UniProt Q9NWB1 109-208, R118D;E147R;N151S;E152T) (assay: EMSA; HiTS-Eq, 1 nM pool, 10 min; buffer printed only for the single-RNA assays: 10 mM Tris pH 7.5, 150 mM NaCl, 3.4 mM EDTA, 0.001% NP-40, 30 C). Conditions: tags: His6 N-terminal (pET28a); label: 5' 32P.
T1 sequence: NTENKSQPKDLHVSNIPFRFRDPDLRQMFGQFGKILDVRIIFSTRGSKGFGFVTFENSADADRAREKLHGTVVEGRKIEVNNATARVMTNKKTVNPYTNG
Procedure, shortened: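 Purified RbFox RRM (wild type or mutant) was equilibrated for 10 min in 50 µL with 1 nM of a 5′-radiolabelled pool of RNA with 7 randomized nucleotides, its flanks annealed to DNA oligonucleotides, across increasing protein concentrations. Free RNA was separated by 8% native PAGE, excised, reverse-transcribed, PCR-barcoded and sequenced on an Illumina HiSeq 2500. Relative association constants came from read-count changes of each variant against the control reaction, normalised to the cognate motif.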

Binder | binding signal
B1 | 0.15 KA relative to UGCAUGU
B2 | 0.161 KA relative to UGCAUGU
B3 | 0.114 KA relative to UGCAUGU
B4 | 0.0952 KA relative to UGCAUGU
B5 | 0.124 KA relative to UGCAUGU
B6 | 0.17 KA relative to UGCAUGU
B7 | 0.0837 KA relative to UGCAUGU
B8 | 0.0596 KA relative to UGCAUGU
B9 | 0.183 KA relative to UGCAUGU
B10 | 0.983 KA relative to UGCAUGU
B11 | 0.133 KA relative to UGCAUGU
B12 | 0.225 KA relative to UGCAUGU
B13 | 0.107 KA relative to UGCAUGU
B14 | 0.513 KA relative to UGCAUGU
B15 | 0.129 KA relative to UGCAUGU
B16 | 0.119 KA relative to UGCAUGU

Binder | binding signal
B17 | 0.229 KA relative to UGCAUGU
B18 | 0.467 KA relative to UGCAUGU
B19 | 0.394 KA relative to UGCAUGU
B20 | 0.13 KA relative to UGCAUGU
B21 | 0.132 KA relative to UGCAUGU
B22 | 0.123 KA relative to UGCAUGU
B23 | 0.076 KA relative to UGCAUGU
B24 | 0.0943 KA relative to UGCAUGU
B25 | 0.134 KA relative to UGCAUGU
B26 | 1.02 KA relative to UGCAUGU
B27 | 0.1 KA relative to UGCAUGU
B28 | 0.139 KA relative to UGCAUGU
B29 | 0.428 KA relative to UGCAUGU
B30 | 0.076 KA relative to UGCAUGU
B31 | 0.334 KA relative to UGCAUGU
